# In PubChem BioAssay AID504734 (The Scripps Research Institute Molecular Screening Center, 2011):
# Among all 340,000 compounds or so, about 730 (0.21%) were called active.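 How the source made its calls: active means inhibition above the mean over all tested compounds plus 3 SD (cut at about 21% in these data); inactive means the rest.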 Only a selection was taken, and actives are over-represented in it overall.
# Molecular target: Toll-like receptor 9 (Homo sapiens) + Myeloid differentiation primary response protein MyD88 (Homo sapiens) (UniProt Q9NR96+Q99836)
# Assay: inhibitors of TLR9-MyD88 association in cells, primary screen, cell-based, CHO, BLA complementation, fluorescence (AID 504734);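 further: 0% = DMSO only wells and 100% = clavulanate BLA inhibitor control wells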
# Details: CHO BLA complementation TLR9-MyD88, CCF4 FRET ratio; at 4.98 µM; hits give high values
# Toll-like receptor 9 (Homo sapiens) + Myeloid differentiation primary response protein MyD88 (Homo sapiens), sequence (Q99836 whole entry, looked up): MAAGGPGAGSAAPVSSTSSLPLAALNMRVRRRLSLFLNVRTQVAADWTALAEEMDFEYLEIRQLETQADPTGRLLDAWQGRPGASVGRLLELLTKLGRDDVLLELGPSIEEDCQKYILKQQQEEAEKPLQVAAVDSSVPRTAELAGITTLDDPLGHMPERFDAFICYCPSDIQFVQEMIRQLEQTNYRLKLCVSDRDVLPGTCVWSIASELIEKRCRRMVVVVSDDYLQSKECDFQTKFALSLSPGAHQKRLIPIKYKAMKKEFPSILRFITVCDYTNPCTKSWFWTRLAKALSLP
# Toll-like receptor 9 (Homo sapiens) + Myeloid differentiation primary response protein MyD88 (Homo sapiens), sequence (Q9NR96 whole entry, looked up): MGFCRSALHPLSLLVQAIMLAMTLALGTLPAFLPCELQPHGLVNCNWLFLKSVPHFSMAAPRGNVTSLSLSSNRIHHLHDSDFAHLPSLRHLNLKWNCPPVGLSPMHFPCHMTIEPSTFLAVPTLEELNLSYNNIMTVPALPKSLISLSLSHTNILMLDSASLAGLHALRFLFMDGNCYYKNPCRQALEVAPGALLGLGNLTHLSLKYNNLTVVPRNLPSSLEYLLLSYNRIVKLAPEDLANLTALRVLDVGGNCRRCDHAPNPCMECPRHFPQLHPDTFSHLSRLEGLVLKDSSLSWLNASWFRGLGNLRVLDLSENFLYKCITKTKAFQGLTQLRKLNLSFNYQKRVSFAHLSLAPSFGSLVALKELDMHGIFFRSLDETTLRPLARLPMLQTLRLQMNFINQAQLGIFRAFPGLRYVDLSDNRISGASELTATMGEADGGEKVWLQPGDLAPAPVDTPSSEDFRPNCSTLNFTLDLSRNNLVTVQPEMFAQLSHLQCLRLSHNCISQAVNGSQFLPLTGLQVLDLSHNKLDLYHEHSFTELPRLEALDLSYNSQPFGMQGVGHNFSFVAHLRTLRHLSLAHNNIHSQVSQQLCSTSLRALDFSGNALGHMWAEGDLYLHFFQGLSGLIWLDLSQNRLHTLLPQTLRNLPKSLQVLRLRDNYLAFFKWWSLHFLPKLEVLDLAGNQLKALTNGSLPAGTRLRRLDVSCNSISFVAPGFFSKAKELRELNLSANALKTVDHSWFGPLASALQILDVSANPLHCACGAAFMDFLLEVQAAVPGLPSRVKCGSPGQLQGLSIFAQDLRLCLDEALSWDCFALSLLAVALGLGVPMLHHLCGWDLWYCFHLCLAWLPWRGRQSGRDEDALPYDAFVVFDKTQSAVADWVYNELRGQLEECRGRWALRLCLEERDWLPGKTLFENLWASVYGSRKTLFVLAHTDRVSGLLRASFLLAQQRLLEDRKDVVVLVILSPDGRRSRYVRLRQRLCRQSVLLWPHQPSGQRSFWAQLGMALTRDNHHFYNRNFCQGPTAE
row,SMILES,inhibition
1,COc1ccccc1/C=C/C(=O)OCC(=O)NC1CCCCCC1,22.6% (active)
2,COc1ccc(-c2c(C#N)cnc(C)c2C)c(O)c1OC,-8.05% (inactive)
3,CCN(CC)C(=O)c1sc2nc(-c3ccccc3)ccc2c1N,1.41% (inactive)
4,CC(=O)N(C1=C(Cl)C(=O)c2ccccc2C1=O)c1ccc(C(=O)O)cc1,-8.51% (inactive)
5,CN=c1scc(-c2cc(OC)ccc2OC)n1/N=C/c1c(C)[nH]c2ccccc12,6.42% (inactive)
6,NC1=CC(=O)C(=O)c2cccnc21,-3.3% (inactive)
7,Cc1cc(C)nc(SCc2ccccc2C#N)n1,23.9% (active)
8,O=C(CSc1ncn[nH]1)Nc1nc2c(F)c(F)c(F)cc2s1,-0.11% (inactive)
9,CC1CC(C)CN(S(=O)(=O)c2cccc(C(=O)N3C(=O)c4cccc(N)c4C3=O)c2)C1 (stereo not drawn),-15.2% (inactive)
10,C[C@H](CO)N1C[C@H](C)[C@@H](CN(C)C(=O)c2cnccn2)Oc2ncc(Br)cc2C1=O,-6.82% (inactive)
11,O=C(COC(=O)c1c2c(nc3ccccc13)/C(=C\c1cccs1)CCC2)Nc1ccccc1Cl,22% (active)
12,C[N+](C)(C)CCNC(=O)c1cc[n+](Cc2ccccc2)c(/C=N/O)c1,22.8% (active)
13,COc1cccc(C(=O)OCc2cc(=O)oc3c(C)c(C)ccc23)c1OC,-5.33% (inactive)
14,Cc1cc(Cl)ccc1C(=O)C1CCCN(C(=O)c2ccc3c(c2)OCO3)C1 (stereo not drawn),-4.99% (inactive)
15,COc1ccccc1N1N=C(c2cccs2)CC1c1ccccc1 (stereo not drawn),38.6% (active)
16,COc1ccc(-c2cnc(SCCNC(=O)c3ccc4c(c3)OCO4)[nH]2)cc1,-7.86% (inactive)
17,Nc1nnc(SCC(=O)Nc2ccc3nc(SCC(=O)Nc4ccccc4)sc3c2)s1,0.67% (inactive)
18,CC(C)CCOc1ccc(C(=O)Nc2cc(S(=O)(=O)N3CCOCC3)ccc2N2CCOCC2)cc1,3.89% (inactive)
19,Cc1nc2cc(NC(=O)Nc3cccc(F)c3)ccc2n1C,4.9% (inactive)
20,CCN(CC(=O)Nc1ccc(NC(C)=O)cc1)C(=O)C1CC(=O)N(c2ccc3c(c2)OCCO3)C1 (stereo not drawn),-3.12% (inactive)
21,COc1ccc(CCNC(=O)CN(c2ccccc2)S(=O)(=O)c2ccccc2)cc1,0.66% (inactive)
22,CN(C)C(CNC(=O)c1cc(Br)c(Br)s1)c1ccco1 (stereo not drawn),6.8% (inactive)

row,SMILES,inhibition
1,Cc1ccc(Cc2c(-c3ccc(C)cc3)nc3c4ccccc4ccn23)cc1,0.71% (inactive)
2,S=C(Nc1ccccc1)Nc1ccc2ccccc2c1,-11.2% (inactive)
3,C#CCN(C[C@H]1[C@H](OC(=O)NC2CCCC2)[C@H](OC(=O)NC2CCCC2)C[C@H]2C(=O)N(c3ccccc3)C(=O)[C@@H]12)S(=O)(=O)c1ccc(C)cc1,-5.56% (inactive)
4,CN(Cc1ccccc1)C(=O)CCC1CCN(C(=O)c2ccco2)CC1,0.05% (inactive)
5,O=C(O)C1CCCN1c1nc(Cl)ccc1[N+](=O)[O-] (stereo not drawn),-12.8% (inactive)
6,S=C(NN=Cc1ccccn1)Nc1ccccn1,10.2% (inactive)
7,O=C1c2cccc3c([N+](=O)[O-])ccc(c23)C(=O)N1CC1CCCO1 (stereo not drawn),56.9% (active)
8,Fc1ccc(N2N=C(c3cccs3)CC2c2ccco2)c(F)c1 (stereo not drawn),1.6% (inactive)
9,CCn1c(SCC(=O)N2CCCC2=O)nc2ccccc21,-8.17% (inactive)
10,COc1ccc(NC(=O)CSc2nnnn2-c2cccc(OC)c2)cc1,13.5% (inactive)
11,C[C@H](O)[C@@H]1C(=O)N2CCc3c([nH]c4ccccc34)[C@@H]2C[C@@H]1N(C)C(=O)Nc1ccc(F)cc1,-0.01% (inactive)
12,CCOC(=O)C(C(=O)c1ccccc1)C(c1ccccc1)c1nccc2ccccc12 (stereo not drawn),-3.27% (inactive)
13,COc1cc(C(=O)N2CCN(C)CC2)cc(OC)c1OC,8.16% (inactive)
14,COC(=O)N(C)C[C@@H]1OCc2cnnn2CCCC(=O)N([C@@H](C)CO)C[C@@H]1C,-7.29% (inactive)
15,NS(=O)(=O)c1ccc(NC(=O)COC(=O)c2ccco2)cc1,-0.62% (inactive)
16,O=C(Nc1cccc2ccccc12)NC1CC1,2.15% (inactive)
17,CS(=O)(=O)c1sc2nc(-c3ccccc3)cc(-c3ccccc3)c2c1N,21.5% (active)
18,CC(C)N=C1CCCC1C(=S)SSC(=S)C1CCCC1=NC(C)C (stereo not drawn),6.42% (inactive)
19,COc1cccc(C=CC(=O)C=CC=Cc2ccccc2)c1,-5.47% (inactive)
20,CCCc1cc(=O)oc2c(C)c(OCC(=O)Nc3ccccn3)ccc12,6.85% (inactive)
21,CCN1C(=O)[C@H]2[C@@H](c3ccc(C(F)(F)F)cc3)N[C@]3(CCCN(Cc4ccc(Br)cc4)C3=O)[C@H]2C1=O,5.46% (inactive)
22,CNC(=O)C1CN(C(=O)c2cccc(S(=O)(=O)N3CCc4ccccc43)c2)c2ccccc2O1 (stereo not drawn),2.33% (inactive)

row,SMILES,inhibition
1,O=C(COC(=O)/C=C/c1cccs1)NC1CCCCC1,2.5% (inactive)
2,N#CCCN(C(=S)Nc1ccc(Cl)c(Cl)c1)C1CCCCC1,11.8% (inactive)
3,Cc1cc2c3ccccc3[nH]c(=O)n2n1,1.06% (inactive)
4,COc1ccc(S(=O)(=O)N2CCN(CC(=O)N3CCNC3=O)CC2)cc1OC,7.47% (inactive)
5,Cc1cc2oc3ccc(NCCC4CCCN4C)cc3c(=O)c2cc1C (stereo not drawn),24.9% (active)
6,O=C(O)/C=C/c1ccc(S(=O)(=O)N2CCCCCC2)cc1,-16.4% (inactive)
7,CCN1CCN(CCNC(=O)c2ccc3c(c2)NC(=O)/C(=C\c2cccc(Cl)c2)S3)CC1,13.2% (inactive)
8,O=C(O)COc1ccc(/C=N/O)cc1Br,7.44% (inactive)
9,CC1=C(C(=O)OC2CCCCC2)C(c2cccnc2)n2ncnc2N1 (stereo not drawn),-0.13% (inactive)
10,COc1ccc(/C=C/C(=O)OCC(=O)NC2CCCCCC2)cc1OC,-1.25% (inactive)
11,COc1ccccc1C(=O)NC(=S)Nc1ccc(N2CCOCC2)cc1,-9.36% (inactive)
12,Brc1ccc(C2=CC(c3ccco3)n3ncnc3N2)cc1 (stereo not drawn),30.4% (active)
13,COc1ccc(-c2cc(C(F)(F)F)nc(S(C)(=O)=O)n2)cc1OC,27.6% (active)
14,NC(=S)NN=Cc1ccc(OC(=O)COc2cc(Cl)c(Cl)cc2Cl)cn1,12.2% (inactive)
15,Cc1ccc(C(=O)OCC(=O)NC2CCCCCCC2)cc1C,-1.15% (inactive)
16,C[C@@H]1CN([C@@H](C)CO)S(=O)(=O)c2ccc(-c3ccc(C(=O)N(C)C)cc3)cc2O[C@@H]1CN(C)Cc1ccccc1C(=O)O,-6.78% (inactive)
17,Cc1ccc(S(=O)(=O)N2C[C@@H](C)[C@]3(C2)[C@H](O)[C@H](OC(=O)NCc2ccccc2)C[C@H]2C(=O)N(c4ccccc4)C(=O)[C@H]23)cc1,-1.46% (inactive)
18,COc1ccccc1-c1n[nH]nc1C1=CC(=O)CC(C)(C)C1,9.73% (inactive)
19,Cc1ccccc1C#CC1=CC(=O)CC(C)(C)C1,4.4% (inactive)
20,CCOc1ccc(C2=CC(c3ccccc3)n3ncnc3N2)cc1 (stereo not drawn),33.7% (active)
21,Cc1ccc(S(=O)(=O)N2CCCCC2)cc1NC(=O)CCNC(=O)c1ccccc1Cl,-7.91% (inactive)
22,CN1CCN(c2ccc(NC(=O)c3ccc4c(c3)[nH]c(=O)n4Cc3ccc(F)cc3)cc2)CC1,5.07% (inactive)

row,SMILES,inhibition
1,Cc1cc(C)cc(NC(=O)CCN2C(=O)c3ccccc3C2=O)c1,-4.31% (inactive)
2,C[C@@H]1CN([C@@H](C)CO)C(=O)CCCn2nncc2CO[C@H]1CN(C)Cc1ccc(C(F)(F)F)cc1,-8.49% (inactive)
3,Cc1cccc(S(=O)(=O)N(C)C[C@@H]2OCc3cnnn3CCCC(=O)N([C@H](C)CO)C[C@@H]2C)c1,-11.3% (inactive)
4,Cc1cc(C)c2c(=O)n3c(nc2c1)C(CC(C)C)NC(=O)c1cc2ccccc2cc1-3 (stereo not drawn),9.57% (inactive)
5,CC1(C)CN(Cc2cccnc2)C(=O)[C@H]1CC(=O)Nc1ccc(Br)cc1,-3.44% (inactive)
6,O=C(Cc1ccc([N+](=O)[O-])cc1)NCCS(=O)(=O)N1CCN(c2ccccc2)CC1,12.1% (inactive)
7,O=C1CCC(C(=O)OCC(=O)Nc2ccc(OC(F)F)cc2)=NN1,-4.91% (inactive)
8,COc1ccc([C@H]2N[C@]3(CCCN(Cc4ccco4)C3=O)[C@H]3C(=O)N(C)C(=O)[C@@H]23)cc1,-4.25% (inactive)
9,CNC(=S)N/N=C/c1ccc(OCc2ccccc2)c(Br)c1,29.9% (active)
10,Oc1ccc2ccc3cccc[n+]3c2c1,30.4% (active)
11,C[C@H]1CN([C@@H](C)CO)C(=O)CCCn2cc(nn2)CO[C@@H]1CN(C)S(=O)(=O)c1cccc(C#N)c1,-7.52% (inactive)
12,O=C(CCN1CCN(C/C=C/c2ccccc2)CC1)Nc1ccccc1Cl,2.63% (inactive)
13,Cc1cccc(NC(=O)c2nc(S(=O)(=O)Cc3ccccc3)ncc2Cl)c1,48.7% (active)
14,Cc1ccc(CS(=O)(=O)c2ncc(Cl)c(C(=O)Nc3nnc(C)s3)n2)cc1,12.2% (inactive)
15,O=C(NCCc1cccc(F)c1)C1CC(O)CN1C(=O)Nc1ccccc1 (stereo not drawn),-5.73% (inactive)
16,CCN(CC)CCCC(C)n1c2nc(=O)[nH]c(=O)c-2nc2cc(Cl)ccc21 (stereo not drawn),22.6% (active)
17,COc1ccccc1C1CCN(c2ccc([N+](=O)[O-])cn2)CC1,-2.92% (inactive)
18,CN1CCN(c2ccncc2S(=O)(=O)N2CCCC2)CC1,3.95% (inactive)
19,Cc1nnc(SC(C)C(=O)c2c[nH]c3ccccc23)n1C1CC1 (stereo not drawn),-9.37% (inactive)
20,Cc1cc(C)nc(SCc2cn3c(C)cc(C)nc3n2)n1,-17% (inactive)
21,COc1ccc(-c2cc(-c3ccc(N)cc3)nc(N)c2C#N)cc1OC,-1.14% (inactive)
22,CCOC(=O)c1c(NC(=O)COC(=O)c2ccc(S(=O)(=O)C(F)F)cc2)sc(C(=O)N(C)C)c1C,-11.2% (inactive)
